Measured values taken from PubChem BioAssay (EPA / NIEHS).
Values joined by “and” are separate entries in the source; they are usually repeats but may differ in a detail not shown here. Equal entries are not always repeated. Records with an inconclusive call do not appear. Some structures have more than one record in an assay (separate samples or runs), and their calls can disagree. Active and inactive are the calls of the source. How the source made its calls, unless noted: active means hit-call score of the fitted dose curve at least 0.9, where 1 is the maximum; inconclusive means response in the unintended direction; inactive means score below 0.9.

Assays:
[1] = read-out: Transforming Growth Factor (TGFB1), TGFB1 (gene 7040); assay: LTEA_HepaRG_TGFB1: Life Technologies and Expression Analysis (LTEA) Assay for Transforming Growth Factor (TGFB1) Transporter using HepaRG (AID 2283533; active means hit-call score of the fitted dose curve at least 0.9, where 1 is the maximum; inactive means score below 0.9); details: mRNA level, 48 h; actives raise or lower the signal
How it was run: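 Differentiated human HepaRG cells in serum-free induction medium were exposed in duplicate for 48 h to eight concentrations (top 100 uM, half-log steps, 0.5% DMSO). TGFB1 mRNA was quantified by qRT-PCR, normalized to ACTB, GAPDH, POLR2A, and fitted bidirectionally against DMSO.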

TIMP1, TIMP1 (gene 7076) = assay: LTEA_HepaRG_TIMP1: Life Technologies and Expression Analysis (LTEA) Assay for TIMP1 using HepaRG (AID 2283534; active means hit-call score of the fitted dose curve at least 0.9, where 1 is the maximum; inactive means score below 0.9;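 further: TaqMan qRT-PCR signal normalized to ACTB GAPDH and POLR2A housekeeping genes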); details: mRNA level, 48 h; actives raise or lower the signal
How it was run: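 Differentiated human HepaRG cells in serum-free induction medium were exposed 48 h to chemicals (8 half-log concentrations, top 100 uM, 0.5% DMSO). TIMP1 mRNA was quantified by TaqMan qRT-PCR, normalized to ACTB/GAPDH/POLR2A; bidirectional fit versus DMSO.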

[2] = read-out: Tumor necrosis factor receptor 1 (TNFRSF1A), TNFRSF1A (gene 7132); assay: LTEA_HepaRG_TNFRSF1A: Life Technologies and Expression Analysis (LTEA) Assay for Tumor necrosis factor receptor 1 (TNFRSF1A) using HepaRG (AID 2283535; active means hit-call score of the fitted dose curve at least 0.9, where 1 is the maximum; inactive means score below 0.9); details: mRNA level, 48 h; actives raise or lower the signal
How it was run: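 Differentiated human HepaRG cells were exposed in duplicate for 48 h in serum-free induction medium to eight concentrations (top 100 uM, half-log steps, 0.5% DMSO). TNFRSF1A mRNA was quantified by qRT-PCR, normalized to ACTB, GAPDH and POLR2A, then fitted bidirectionally against DMSO.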

[3] = read-out: Thyroid Hormone Responsive (THRSP), THRSP (gene 7069); assay: LTEA_HepaRG_THRSP: Life Technologies and Expression Analysis (LTEA) Assay for Thyroid Hormone Responsive (THRSP) using HepaRG (AID 2283536; active means hit-call score of the fitted dose curve at least 0.9, where 1 is the maximum; inactive means score below 0.9); details: mRNA level, 48 h; actives raise or lower the signal
How it was run: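 Cell model: human HepaRG, approx. 100,000 cells/well, 0.5% DMSO vehicle. Exposure lasts 48 h; phenobarbital 1 mM serves as induction positive control. Gene expression is measured by qRT-PCR against three endogenous control genes.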

[4] = read-out: Cellular tumor antigen p53 (Homo sapiens) (UniProt P04637); assay: LTEA_HepaRG_TP53: Life Technologies and Expression Analysis (LTEA) Assay for Tumor Protein P53 (TP53) using HepaRG (AID 2283537; active means hit-call score of the fitted dose curve at least 0.9, where 1 is the maximum; inactive means score below 0.9); details: mRNA level, 48 h; actives raise or lower the signal
How it was run: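 HepaRG, 48 h exposure, top 100 uM, half-log 8-point, 0.5% DMSO vehicle, duplicates. Read: TP53 mRNA by TaqMan qRT-PCR, normalised to ACTB/GAPDH/POLR2A; bidirectional fit vs DMSO.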

[5] = read-out: UDP glucuronosyltransferase (UGT1A1), UGT1A1 (gene 54658); assay: LTEA_HepaRG_UGT1A1: Life Technologies and Expression Analysis (LTEA) Assay for UDP glucuronosyltransferase (UGT1A1) using HepaRG (AID 2283538; active means hit-call score of the fitted dose curve at least 0.9, where 1 is the maximum; inactive means score below 0.9); details: mRNA level, 48 h; actives raise or lower the signal
How it was run: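 mRNA induction or loss of UGT1A1, by TaqMan qRT-PCR, in duplicate HepaRG wells after 48 h exposure to half-log dilutions topping at 100 uM; DMSO (0.5%) served as baseline.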

[6] = read-out: UDP glucuronosyltransferase (UGT1A6), UGT1A6 (gene 54578); assay: LTEA_HepaRG_UGT1A6: Life Technologies and Expression Analysis (LTEA) Assay for UDP glucuronosyltransferase (UGT1A6) using HepaRG (AID 2283539; active means hit-call score of the fitted dose curve at least 0.9, where 1 is the maximum; inactive means score below 0.9); details: mRNA level, 48 h; actives raise or lower the signal
How it was run: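 Human HepaRG cells were dosed for 48 h in serum-free induction medium with 0.5% DMSO vehicle, eight-point half-log series from 100 uM, in duplicate. UGT1A6 mRNA was measured by qRT-PCR, normalized to ACTB, GAPDH, POLR2A, and fitted bidirectionally against DMSO.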

[7] = read-out: X-box binding protein 1 (XBP1), XBP1 (gene 7494); assay: LTEA_HepaRG_XBP1: Life Technologies and Expression Analysis (LTEA) Assay for X-box binding protein 1 (XBP1) using HepaRG (AID 2283540; active means hit-call score of the fitted dose curve at least 0.9, where 1 is the maximum; inactive means score below 0.9); details: mRNA level, 48 h; actives raise or lower the signal
How it was run: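 Differentiated human HepaRG cells in serum-free induction medium were exposed in duplicate for 48 h to eight half-log concentrations up to 100 uM in 0.5% DMSO. XBP1 mRNA was quantified by qRT-PCR, normalised to ACTB, GAPDH and POLR2A, with bidirectional fitting against DMSO.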

[8] = LTEA_HepaRG_LDH_cytotoxicity: Cytotoxicity Assessment in the Life Technologies and Expression Analysis (LTEA) Assay (AID 2283563);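 on AC50: LDH activity released into spent culture medium as a marker of cell death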
How it was run: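 Differentiated human HepaRG cells, plated 48 h beforehand, were switched to serum-free induction medium and exposed for 48 h to eight half-log concentrations (top 100 uM) in 0.5% DMSO. LDH was measured in spent medium; activity was fitted relative to DMSO vehicle.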

[9] = ATG_XTT_Cytotoxicity: Cytotoxicity Assessment in the Attagene TRANS-FACTORIAL HepG2 Assay (AID 2283584)
How it was run: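 HepG2 human liver cells, transiently transfected with multiple GAL4-UAS reporter units, were dosed and read at 24 h by XTT as cell number. Loss of signal was fitted relative to DMSO negative control baseline.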

[10] = target: Cellular tumor antigen p53 (Homo sapiens) (UniProt P04637); assay: TOX21_p53_BLA_p2_ratio: Tox21 HCT-116 p53 Agonism Beta-lactamase Assay, Ratio, Phase 2 (AID 2283592)
Sequence of Cellular tumor antigen p53 (Homo sapiens) (P04637 whole entry, looked up): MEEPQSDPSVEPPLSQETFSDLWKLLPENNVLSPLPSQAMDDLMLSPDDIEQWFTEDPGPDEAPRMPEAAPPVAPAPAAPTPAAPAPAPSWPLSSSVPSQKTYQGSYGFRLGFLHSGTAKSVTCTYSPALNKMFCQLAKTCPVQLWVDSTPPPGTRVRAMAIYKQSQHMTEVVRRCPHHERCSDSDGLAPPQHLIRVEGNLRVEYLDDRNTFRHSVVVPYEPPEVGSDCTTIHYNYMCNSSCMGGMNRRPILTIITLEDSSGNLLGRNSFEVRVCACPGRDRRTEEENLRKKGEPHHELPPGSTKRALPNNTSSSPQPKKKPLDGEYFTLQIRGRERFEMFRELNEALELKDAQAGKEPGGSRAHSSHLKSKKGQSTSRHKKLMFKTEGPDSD
How it was run: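 Ratio endpoint: beta-lactamase cleavage of CCF4-AM, blue (460 nm) over green (530 nm). HCT116 reporter line; 16 h treatment, 37C; substrate 2 h RT.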

[11] = target: Cellular tumor antigen p53 (Homo sapiens) (UniProt P04637); assay: TOX21_p53_BLA_p3_ratio: Tox21 HCT-116 p53 Agonism Beta-lactamase Assay, Ratio, Phase 3 (AID 2283596)
How it was run: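 Cells were seeded at 4000/well, rested 5 h at 37C, then dosed with DMSO compound solutions (217-fold dilution) for 16 h. CCF4-AM substrate was loaded for 2 h at room temperature, and the 460/530 nm emission ratio was fitted for gain of signal versus DMSO.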

[12] = TOX21_p53_BLA_p4_viability: Viability Assessment in the Tox21 HCT-116 p53 Agonism Beta-lactamase Assay, Phase 4 (AID 2283597);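 further: hits lower the luminescence signal meaning cytotoxicity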
How it was run: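 Cytotoxicity was inferred from loss of CellTiter-Glo luminescence. HCT116 cells had been dosed with compounds after 5 h plating, incubated 16 h at 37C and 5% CO2, and exposed to the CCF4-AM substrate for 2 h.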

[13] = target: Cellular tumor antigen p53 (Homo sapiens) (UniProt P04637); assay: TOX21_p53_BLA_p5_ratio: Tox21 HCT-116 p53 Agonism Beta-lactamase Assay, Ratio, Phase 5 (AID 2283599)
How it was run: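 HCT-116 cells carrying a p53-inducible beta-lactamase reporter were seeded at 4000 cells/well and dosed after 5 h with compound in DMSO (217-fold dilution). After 16 h at 37C, CCF4-AM substrate was added for 2 h, and the 460/530 nm emission ratio was scored as gain-of-signal versus DMSO.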

[14] = target: Cellular tumor antigen p53 (Homo sapiens) (UniProt P04637); assay: TOX21_p53_BLA_p4_ratio: Tox21 HCT-116 p53 Agonism Beta-lactamase Assay, Ratio, Phase 4 (AID 2283601)
How it was run: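 HCT116 cells carrying an inducible beta-lactamase reporter were plated at 4000 cells/well, rested 5 h, then exposed to compounds in DMSO (217-fold dilution) for 16 h at 37C. CCF4-AM substrate was loaded 2 h at room temperature; 460/530 nm emission ratio scored gain-of-signal versus DMSO.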

[15] = Tanguay_ZF_120hpf_MORT_legacy: (Legacy) Oregon State University Tanguay Lab 120 Hour Post-fertilization zebrafish Assay for Mortality (AID 2283633);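 on AC50: fitted as increase in binary mortality versus DMSO negative control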
How it was run: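 Dechorionated Tropical 5D wild-type zebrafish embryos, one per well from 6 hpf, were statically exposed at 28C in the dark until 120 hpf (0.64% DMSO final). Mortality was scored as present/absent by brightfield microscopy, fitted positively versus DMSO.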

[16] = TOX21_p53_BLA_p2_viability: Viability Assessment in the Tox21 HCT-116 p53 Agonism Beta-lactamase Assay, Phase 2 (AID 2283591);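 further: compound exposure lasted 16 h at 37 °C; actives lower the ATP signal meaning cytotoxicity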
How it was run: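 HCT-116 p53-bla cells (4000/well) rested 5 h at 37C, then received compounds in DMSO (217-fold dilution) for 16 h at 37C, 5% CO2. After the CCF4 read, CellTiter-Glo was added; ATP luminescence was read after 30 min at room temperature.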

[17] = TOX21_p53_BLA_p3_viability: Viability Assessment in the Tox21 HCT-116 p53 Agonism Beta-lactamase Assay, Phase 3 (AID 2283593);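 further: cells exposed to compound for 16 h before reading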
How it was run: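 HCT-116 cells (4000/well) rested 5 h at 37C, then got DMSO compounds by pin tool (217-fold dilution) for 16 h at 37C, 5% CO2. After the bla read, CellTiter-Glo was added and luminescence read at 30 min, room temperature.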

[18] = TOX21_p53_BLA_p5_viability: Viability Assessment in the Tox21 HCT-116 p53 Agonism Beta-lactamase Assay, Phase 5 (AID 2283600)
How it was run: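 Luciferase-coupled ATP quantitation of cells treated for 16 h (37C, 5% CO2) with test chemicals delivered in DMSO via a 217-fold dilution; 4000 cells/well; reagent incubated 30 min at room temperature before luminescence reading.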

[19] = Tanguay_ZF_120hpf_YSE_legacy: (Legacy) Oregon State University Tanguay Lab 120 Hour Post-fertilization zebrafish Assay for Yolk Sac Edema (AID 2283634);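 on AC50: actives raise the incidence of yolk sac edema above the DMSO baseline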
How it was run: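 Tropical 5D wild-type embryos, dechorionated with pronase at 4 hpf, were exposed singly from 6 hpf to 120 hpf under static, sealed, dark conditions at 28C with 0.64% DMSO final. Yolk sac edema was scored present/absent by brightfield microscopy.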

Measured: AC50

CCOCN(C(=O)CCl)c1c(C)cccc1CC
active: [3] 9.92 µM | [8] 76 µM
not listed: [16] | [17] | [18] | [19]
inactive: all other assays above

O=[N+]([O-])c1c(Cl)c(Cl)c(Cl)c(Cl)c1Cl
active: [5] 17.2 µM
not listed: [9] | [15]
inactive: all other assays above

COP(=S)(OC)Oc1ccc(SC)c(C)c1
active: [5] 25.2 µM
inactive: all other assays above

CN1CSC(=S)N(C)C1
active: [19] 26.6 µM
not listed: [9]
inactive: all other assays above

Oc1ccc(Cl)cc1Cc1ccccc1
inactive: [1] | TIMP1, TIMP1 (gene 7076) | [2] | [4] | [5] | [6] | [7] | [9] | [10] | [17] | [11] | [18] | [14] | [19]
active: [3] 78.1 µM and 50.5 µM and 87.7 µM | [6] 81.1 µM | [8] 91.5 µM and 93.3 µM and 94.7 µM | [16] 70.3 µM and 66.7 µM | [10] 85 µM and 57.2 µM | [17] 72.8 µM | [12] 67.5 µM and 23.3 µM and 36.5 µM | [13] 79 µM and 86.7 µM | [18] 73.6 µM and 70.6 µM | [14] 86.5 µM and 41.3 µM | [15] 10.8 µM and 6.48 µM and 36 µM
